The source of these data is PubChem BioAssay.

For orientation: inhibition means the change of the read-out against control, counted positive when it falls.

Values joined by “and” are separate entries in the source; they are usually repeats but may differ in a detail not shown here. Equal entries are not always repeated. For some of these results: Measured potencies and affinities stand elsewhere. Active and inactive are the calls of the source.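 Rule for the calls, unless noted: active = thallium flux through the channel raised or lowered by more than 3 SD from vehicle-only wells, actives on both sides; inactive = the rest.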

Assay [1] can be described thus: blockers of polyQ-driven CASP3 activation – cell-based (AID 1583). As to conditions: polyglutamine-induced caspase-3 activation, cell assay; stronger effect = higher value;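 tested at 10 µM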.
The nature of assay [2]: yeast 75Q aggregation reduction – 75Q-TubU reporter (AID 1593). As to conditions: Yeast 75Q polyglutamine aggregation reporter.
A short description of assay [3]: restoration of touch response, mutant HTT neurons – whole organism, C. elegans mechanosensory neurons, N-terminal huntingtin (AID 1599). The settings on record: C. elegans polyQ-huntingtin mechanosensory neurons, stronger effect = higher value.
The nature of assay [4]: blockers of cytochrome c efflux from mitochondria – biochemical, purified mitochondria (AID 1603).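 Note: mouse liver mitochondria challenged with calcium chloride; signal normalized to the plate average as 100%.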 As to conditions: stronger effect = lower value.
Assay [5] is described as follows: polyglutamine aggregate formation blockers (AID 1604). The settings on record: polyglutamine-induced protein aggregation inhibition assay; stronger effect = higher value; tested at 2.5 µM.
A short description of assay [6]: glutamate transport activators, MN-1 cells, MN-1 cell line (AID 1612).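 Note: tested at 1 µM final; 0% = mean of DMSO vehicle wells on each plate; positive means more glutamate uptake than control and negative means less.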 As to conditions: MN-1 motor neuron cells, stronger effect = higher value.
Assay [7] can be described thus: 75Q-TubH aggregate inhibition, S. cerevisiae, yeast (AID 1616). As to conditions: S. cerevisiae 75Q-TubH polyglutamine aggregation suppression; stronger effect = higher value.
Assay [8] in a line: signal quenchers or enhancers, Cy5 substrate/SSB – biochemical, NIH Clinical Collection, E. coli SSB, artefact control for HCV NS3 helicase inhibitor project (AID 743268; call rule not given here). The settings on record: Cy5-oligo bound E. coli SSB, fluorescence interference.
Assay [9] has as its system Hepatitis C virus NS3 helicase. The assay is described as follows: blockers of NS3h binding to DNA – biochemical, fluorescence polarization, NIH Clinical Collection, primary screen (AID 743270; call rule not given here). The settings on record: NS3 helicase binding to Cy5-dT15 DNA, stronger effect = higher value, concentration not given here. For orientation: Polarisation of emitted light reports the rotation of a fluorescent probe.

Assay [10] deals with Single-stranded DNA-binding protein (Escherichia coli (strain K12)) (UniProt P0AGE0). Nature of the assay: SSB-ssDNA binding inhibitors – biochemical, fluorescence polarization, NIH Clinical Collection, counter-screen for HCV NS3 helicase inhibitor project (AID 743271; in the data active = inhibition above about 28%). The settings on record: E. coli SSB-DNA binding, stronger effect = higher value, concentration not given here.
Assay [11] in a line: compounds distorting NS3 helicase fluorescence signal – biochemical, NIH Clinical Collection, artefact control for HCV NS3 helicase inhibitor project (AID 743272; call rule not given here;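 note: HCV NS3 helicase with a Cy5 labelled single stranded DNA probe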). The settings on record: fluorescence interference counterscreen, HCV NS3 helicase assay; stronger effect = lower value. A general note: The purpose of a counterscreen is to sort out artefacts and off-target activity.
A short description of assay [12]: viability loss with induced miR-34 in A549 – imaging, A549 dox-inducible miR-34, nuclei and caspase counts, primary screen (AID 1347080;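 active = compounds whose cell count with miR-34 switched on is under 0.7 times the count with it off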). As to conditions: A549 miR-34 inducible, Hoechst nuclei count, 48 h.
Assay [13] can be described thus: galactose survival enhancers in mitochondrial complex I cybrids – cell-based, galactose medium, ATP luminescence, primary screen (AID 1645843;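 active = z-score of at least 1.8 in each of two replicates, scored against plate mean and spread of sample wells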;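 note: positive z means more ATP and so rescue of galactose-driven cybrid death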). As to conditions: complex I mutant cybrid cells, 72 h, stronger effect = higher value.
The nature of assay [14]: growth inhibition, single agents and combos, ICB984, cell-based, cisplatin or BGB combos, synergistic combos for chromothripsis tumors (AID 1671451; call rule not given here;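 note: cells exposed for 96 hours before readout; 0% = vehicle DMSO and 100% = killing by high DMSO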). The settings on record: ICB984 medulloblastoma cells, drug combinations, stronger effect = higher value.
For another assay, the system named is R275C. The assay is described as follows: BK channel mutant inhibitors and activators – cell-based, U2OS BacMam, thallium flux, beta subunits, selectivity assay, profiling panel (AID 1259406).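 Note: initial slope of Thallos dye fluorescence rise after thallium is added; log ratio against the mean of 0.3% DMSO vehicle wells on the same plate.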 The settings on record: U2OS BacMam BK variants, at 30 µM.
The next assay relates to R275C/beta1. Described as above. As to conditions: U2OS BacMam BK variants, at 30 µM.
The subject of another assay is R275C/beta2Delta. Described as above. As to conditions: U2OS BacMam BK variants, at 30 µM.
A further assay concerns R275C/beta4. The assay is described as above. As to conditions: U2OS BacMam BK variants, at 30 µM.
The next assay has as its system R275C/Slo1WT/beta2. The assay is described as above. As to conditions: U2OS BacMam BK variants, at 30 µM.
Assay [15] is described as follows: compounds altering viability of human ES cells (AID 493140; call rule not given here;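 note: cells exposed to compounds for four days before counting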). The settings on record: human embryonic stem cell survival screen; stronger effect = higher value.

`CS(=O)(=O)OCCCCOS(C)(=O)=O`: the inhibition is 27.2% in [1]; -12.3% (inactive) in [9]; -0.48% (inactive) in [10]; -15.4% and -25.1% in assay [14] (BGB IC20 combo, at 0.005 µM); -13.7% and -14% in assay [14] (BGB IC40 combo, at 0.005 µM); -7.43% and 3.18% in [14] (BGB IC40 combo, at 0.05 µM). The inhibition in [14] (at 0.5 µM) was -25.5% (inactive) and -7% (inactive); in assay [14] (cisplatin combo, at 0.05 µM), -11.3% and 3.18%; in assay [14] (cisplatin combo, at 0.5 µM) it was -9.08% and -3.26%; in assay [14] (cisplatin combo, at 5 µM) it was -50.4% and -16.4%; in [14] (measured here: 5 uM single agent, at 5 µM), -29.1% and 6.4%. The molecule further came in with a score in assay [2] of 1.46. Besides, the rescue above control in [3] was -1.18. Also, the cytochrome c release ratio in [4] was 0.62. Moreover, the inhibition of aggregation in assay [5] worked out at 54%. Moreover, in assay [6], the glutamate uptake change turned out to be 14.5%. Moreover, the aggregation suppression score in [7] is 1.4. Moreover, the fluorescence ratio was 1.02 (inactive) in assay [8] and 0.92 (inactive) in assay [11]. Also, the fold change is 0.955 (inactive) and 0.888 (inactive) and 0.86 (inactive) in assay [12] (stronger effect = lower value, cell number ratio, induced over uninduced); 1.41 and 0.655 and 1.42 in assay [12] (measured here: relative caspase fold change +Dox/-Dox). Further, the cell count was 9740 and 7120 and 8790 in [12] (measured here: total cells with miR-34 induction, stronger effect = lower value); 10200 and 8020 in [12] (measured here: total cells without miR-34 induction). The z-score in assay [13] was 0.925 (inactive). Besides, the log fold change Tl+ flux in the assay on R275C is 0.0198 (inactive); in the assay with R275C/beta1, -0.0312 (inactive); in the assay with R275C/beta2Delta it was 0.0365 (inactive); in the assay with R275C/beta4, -0.0126 (inactive); in the assay on R275C/Slo1WT/beta2 it was 0.0135 (inactive).

With `COc1ccccc1OCCNCC(O)COc1cccc2[nH]c3ccccc3c12` (configuration not stated), the fluorescence ratio was 0.92 (inactive) in assay [8] and 0.94 (inactive) in assay [11]. Also, the inhibition in assay [9] was 1.19% (inactive); in [10], 6.83% (inactive). Moreover, the log fold change Tl+ flux in the assay on R275C is -0.174 (active); with R275C/beta1, 0.386 (active); in the assay on R275C/beta2Delta, 0.0657 (inactive); in the assay with R275C/beta4, 0.216 (active); with R275C/Slo1WT/beta2, 0.0443 (inactive).

Take `N[C@@H](Cc1cc(I)c(Oc2cc(I)c(O)c(I)c2)c(I)c1)C(=O)O`: the fluorescence ratio in [8] is 0.87 (inactive); in assay [11], 0.88 (inactive). Also, the inhibition was 0.45% (inactive) in [9] and 0.29% (inactive) in assay [10]. Further, the z-score in [13] is -1.38 (inactive) and -0.805 (inactive). Further, the log fold change Tl+ flux was 0.00175 (inactive) with R275C; 0.0456 (inactive) in the assay on R275C/beta1; 0.134 (active) in the assay with R275C/beta2Delta; 0.234 (active) in the assay on R275C/beta4; 0.0236 (inactive) in the assay with R275C/Slo1WT/beta2.

Regarding `OC(Cn1cncn1)(Cn1cncn1)c1ccc(F)cc1F`, the figures for the inhibition in assay [1], in assay [9] and in assay [10] were -12.6%, -3.18% (inactive) and -4.29% (inactive), respectively. Besides, in assay [2], the score worked out at 0.67. This molecule showed a rescue above control in assay [3] of -3.31. In assay [4], the cytochrome c release ratio worked out at 0.79. Moreover, in assay [5], the inhibition of aggregation was found to be 0%. Moreover, in [6], the glutamate uptake change was -9.51%. The aggregation suppression score in assay [7] is 0.253. Moreover, the values for the fluorescence ratio in assay [8] and in [11] were 1.05 (inactive) and 1.02 (inactive), respectively. Moreover, in assay [13], the z-score was 1.3 (inactive) and 0.555 (inactive). The log fold change Tl+ flux in the assay on R275C was 0.0468 (inactive); in the assay on R275C/beta1, 0.023 (inactive); in the assay with R275C/beta2Delta, 0.0182 (inactive); in the assay on R275C/beta4, 0.0436 (inactive); in the assay with R275C/Slo1WT/beta2 it was 0.0134 (inactive).

Consider `CCN(Cc1ccncc1)C(=O)C(CO)c1ccccc1` (configuration not stated), for which the inhibition in [1] was 24.2%; in assay [9], -2.27% (inactive); in assay [10], -5.05% (inactive). The score in [2] came to 1.22. This molecule also had a rescue above control in [3] of -3.59. In assay [4], the cytochrome c release ratio stood at 1.14. The same molecule came in with an inhibition of aggregation in assay [5] of 87%. Further, in [6], the glutamate uptake change was -2.09%. The molecule also displayed an aggregation suppression score in assay [7] of 1.36. Moreover, the survival in assay [15] was 16.4 (inactive). Moreover, the fluorescence ratio is 1.06 (inactive) in assay [8] and 1.03 (inactive) in assay [11]. Moreover, the log fold change Tl+ flux in the assay on R275C was -0.035 (inactive); in the assay with R275C/beta1, 0.0151 (inactive); with R275C/beta2Delta, 0.0198 (inactive); in the assay on R275C/beta4 it was 0.0153 (inactive); with R275C/Slo1WT/beta2, 0.0191 (inactive).
